# The whole screen tested about 48,000 compounds, of which about 13,000 (27%) showed an effect of 50% or more. The list shows a part of the results.
# Tested on: Wolbachia pipientis
# Assay: Anti-Wolbachia Cell-Based Screen
# Format: functional
# Set-up: scale not given: in the data most compounds retested in dose-response had high values
# Settings: 5 µM
row,SMILES,Percent Effect
1,Cc1ccc(C(NC(=O)CCNC(=O)c2ccoc2)C(F)(F)F)cc1 (stereo not given),20.44%
2,CN(Cc1nccn1C)c1ccc(-c2nccn2C)nn1,-5.677%
3,CC(C)(C)CN(CCO)C(=O)Nc1cccc(N2CCNC2=O)c1,0.4334%
4,CCc1c(C(=O)N2CCN(CC(N)=O)CC2)cnn1C(C)(C)C,15.08%
5,O=C(NC1CC2(CCN(CCO)CC2)c2ccccc21)c1ccsc1.O=C(O)C(F)(F)F (stereo not given),-2.437%
6,Cc1noc(C)c1C(=O)N1CCCC1(C)C(=O)NC1CCCC1 (stereo not given),82.14%
7,CC(C)c1nnc(CN2CCCC2C(=O)OCc2ccccc2)o1 (stereo not given),4.736%
8,C[C@@H]1CN(c2cc(N3CCC(O)CC3)ncn2)C[C@@]1(O)C1CC1,-16.8%
9,Cc1cccc(N2CCN(CCC(=O)NCc3nnc[nH]3)CC2)c1,-0.9949%
10,Cn1cc(N2C[C@@H]3CN(S(=O)(=O)C4CC4)C[C@@H]3C2=O)cn1,-1.09%
11,CCOc1ccccc1CSc1nnc(CC2CCS(=O)(=O)C2)n1C (stereo not given),3.399%
12,COc1ccc(NC(=O)NCC(C)N2CCc3ccccc32)cc1 (stereo not given),6.782%
13,CC(=O)N[C@@H]1CN(CC(=O)NCc2ccccc2C)C[C@H]1C(C)C,-3.086%
14,Cc1ccc(NC2CCN(C(=O)Cn3nc(C)cc3C)CC2)nn1,-9.924%
15,COc1cc(CNc2nc(C3CC3)no2)cc(OC)c1OC,3.811%
16,Cc1ccc(CC(=O)N2CCOC(c3nc(C(C)(C)C)n[nH]3)C2)cn1 (stereo not given),10.27%
17,O=C(NC1CCN(c2nccs2)CC1)c1cccs1,-6.975%
18,Cc1nc(N2CCCC2)nc2c1CCN(Cc1nccn1C)CC2.O=C(O)C(F)(F)F,105.6%
19,c1ccc(OCCCN2CCN(c3ccc4nncn4n3)CC2)cc1,7.239%
20,Cc1nc2ccccc2nc1CN1CCn2nc(CCC(=O)O)cc2C1,11.39%
21,CC(=O)NCCCC(=O)NC1(c2ccc(Cl)c(Cl)c2)CC1,-4.491%
22,O=C(c1ccsc1)N1CCc2c(CN3CCCC3)n[nH]c2C1,-0.6462%
23,Cc1ncsc1CNC(=O)N1CCN(Cc2ccccc2)CC1C (stereo not given),-7.787%
24,Cc1csc(C(Cc2ccsc2)NC(=O)C2CCN(S(C)(=O)=O)CC2)n1 (stereo not given),94.26%

row,SMILES,Percent Effect
1,CCOC(=O)NC1CCCN(Cc2ccc(-n3cncn3)c(C)c2)C1 (stereo not given),8.303%
2,O=C(O)C(F)(F)F.O=C(O)C(F)(F)F.c1csc(CN2CC3(CCN(Cc4ccsc4)C3)C2)n1,-7.051%
3,O=C(c1ccoc1)N1CCC2(C1)CN(c1ncccn1)C2,-1.221%
4,O=C1NCc2ccccc2CC12CCCN(CCCc1ccccc1)C2 (stereo not given),107.4%
5,O=C(c1cnccn1)N1CCC(Cc2cnc3[nH]ccc3c2)CC1,109.1%
6,OC(CN1CCC(c2ccn[nH]2)CC1)c1ccc(F)cc1 (stereo not given),112.6%
7,CC(C)CCn1cc(C(C(=O)O)N2CCSCC2)cn1 (stereo not given),100.1%
8,CCCn1c(O)nnc1SCC1OCCc2ccccc21 (stereo not given),5.121%
9,Cc1ocnc1C(=O)N1CC[C@@H](O)[C@@H](O)[C@H](N2CCC(F)(F)CC2)C1,120%
10,CNS(=O)(=O)c1ccc(C(=O)N2CCCC2c2cnn(C)c2)o1 (stereo not given),-2.298%
11,O=C(NC[C@]1(O)CN(Cc2ccccc2F)C[C@H]1O)c1ccccn1,-4.429%
12,COc1c(CNC2CCc3cc(Cl)ccc32)c(C)nn1C (stereo not given),202%
13,Cc1cnc(CNc2ncc(C)c(-c3cnn(C)c3)n2)cn1,99.76%
14,c1ccc2oc(N3CCCC4(CCOC4)C3)nc2c1 (stereo not given),-10.39%
15,Cc1nc(C)c(C(=O)N2CCCc3c(F)cccc32)o1,-18.15%
16,CC(C)N(Cc1cccc(F)c1)Cc1nc2c(cnn2C)c(=O)[nH]1,-9.693%
17,CC(C)NC(=O)[C@@H](NC(=O)N1CCN(c2ccc(Cl)cc2)CC1)C(C)C,-4.425%
18,O=C1CCC[C@]2(CN(S(=O)(=O)N3CCOCC3)C[C@H]2c2cccnc2)N1,174.7%
19,CCn1ncc(Cn2cc(Cl)c(N)n2)c1C,0.6319%
20,c1cc2n(n1)CC(CNCc1ccc(OC3CCCCC3)nc1)CN2 (stereo not given),-3.239%
21,COCCN1C(=O)CC[C@@H]2[C@H]1CCN2Cc1ccc(C)s1.O=C(O)C(F)(F)F,3.422%
22,O=C(c1ccc(=O)[nH]n1)N1CCNCC1c1ccccc1 (stereo not given),145.5%
23,COCCn1ccnc1C1CCN(C(=O)c2cccc(COC)n2)CC1,-13.9%
24,COCCCNC(=O)N1CCCC(c2nncn2C)C1 (stereo not given),-7.003%

row,SMILES,Percent Effect
1,CN(C)C(=O)CN1C[C@@H]2CC[C@H](C1)N(Cc1cccc(Cl)c1Cl)C2,-2.337%
2,Cc1ccc(CN2CC[C@H]3[C@H](CC(Cn4cccn4)N3C)C2)s1.O=C(O)C(F)(F)F.O=C(O)C(F)(F)F.O=C(O)C(F)(F)F (stereo not given in full),96%
3,COc1ccc(CN(C)CC2CCCN2c2cccnn2)cc1F (stereo not given),12.57%
4,COc1ccc(SC(C)C(=O)N2CCC(C(=O)N3CCCC3)CC2)cc1 (stereo not given),-0.009577%
5,CC(C)c1noc(CCNC(=O)C2COc3ccccc3C2)n1 (stereo not given),-14.38%
6,O=C(CN1CCC2(CCCN(CCO)C2=O)C1)NCCc1ccccc1 (stereo not given),3.055%
7,NC(=O)c1cn[nH]c1C1CCCN1C(=O)c1cnccn1 (stereo not given),109.9%
8,NC(=O)NCC1CCCCN1C(=O)c1cccc(Cl)c1 (stereo not given),109.7%
9,CN1CCOC(C(=O)N2CCC3(CCCC3)CC2)C1 (stereo not given),-33.61%
10,CNC(=O)c1csc(-c2ccoc2)n1,6.478%
11,Cn1cc(C[C@H]2[C@H](O)CCN2C(=O)C2CCOCC2)cn1,-4.576%
12,COc1ccccc1C(=O)NC[C@H]1COCc2nc3c(C)cccc3n21,-7.945%
13,CC(C)Nc1cc(N2CCC(n3cc(C4CCCC4)nn3)CC2)ncn1,92.63%
14,CCc1nccn1CCC(=O)N1CCCC1c1cncc(NC)n1 (stereo not given),72.9%
15,COc1cc(-c2n[nH]c(CC#N)n2)cc(OC)c1OC,137.1%
16,CCCS(=O)(=O)N1Cc2nccn2CC(CN(C)C)C1.O=C(O)C(F)(F)F (stereo not given),-8.912%
17,CC(Sc1nnnn1C1CCOCC1)C(F)(F)F (stereo not given),4.015%
18,CN1CCN(C(=O)Cc2cccc(F)c2)Cc2cccnc21.O=C(O)C(F)(F)F,-17.2%
19,COC(=O)CCCn1ccnc1-c1ccccc1,2.023%
20,O=c1ccc(-n2ccnc2)nn1CCNS(=O)(=O)c1ccccc1Cl,-3.668%
21,O=C(O)C(F)(F)F.O=C([C@@H]1CC[C@@H]2[C@@H](CCN2c2ccncn2)O1)N1CCCCO1,117.6%
22,COC(=O)CNC(=O)c1nc(-c2ccccc2OC)c2cnccn12,100.8%

# — ChEMBL document CHEMBL3988442, “University of Dundee, Small-Polar-MMV Screening Library” (2021)
